This is one part of a sample in which hits are shown more often than they occur.
ST2 IL33 inh: inhibitors of human ST2 (IL1RL1) binding to IL-33; inhibition, % for hits at 17 µM; AlphaLISA ST2-Fc/biotin-IL-33 interaction, 1 h; Q01638; AID 1259354; 2.3% of 78,000 active; in the data active = inhibition above about 30%
* hit, by the source's call; i = inactive; ! = not confirmed by another sample.

SMILES	ST2 IL33 inh
CS(=O)(=O)n1cnc2ccccc21	i
CC1(C)CC(=O)C2=C(C1)Nc1nc(SCc3ccccc3Cl)nn1C2c1ccncc1 (stereo not drawn)	42%*!
COc1ccccc1CN(C(=O)Cc1ccc(SC)cc1)C1CC1	i
O=C(O)C1CCCN(S(=O)(=O)c2ccc(Cl)cc2)C1 (stereo not drawn)	i
O=C(c1cccc(F)c1)N1CCN=C1SCc1ccc(Br)cc1	i
CC1(c2ccc(Cl)cc2)CC(C)(C)N(C(=O)CSC#N)c2ccccc21 (stereo not drawn)	i
COc1ccccc1NC1=CC(=NS(=O)(=O)c2ccc(C)cc2)c2ccccc2C1=O	94%*
Nc1ccc(Cl)c(NC(=O)CC(=O)c2ccccc2)c1	i
COc1ccc(OC)c(S(=O)(=O)NC2CCCCC2C)c1 (stereo not drawn)	i
COC1=C(OC)C(=O)c2ccccc2C1=O	i
Cc1onc(-c2ccccc2)c1C(=O)Nc1cccc(NC(=O)c2c(-c3ccccc3)noc2C)n1	i
O=C(c1ccccc1Br)N1N=C(c2ccc(Br)cc2)CC1c1ccco1 (stereo not drawn)	i
CCc1nc(NCCN(CC)CC)c(C#N)c2c1CCCC2	i
CCn1cc(C(=O)N2CC(C)CC(C)C2)c(=O)c2cc(S(=O)(=O)N3CCCCCC3)ccc21 (stereo not drawn)	i
N#C/C(=C\c1cccs1)c1nc(-c2ccc(Cl)cc2)cs1	46%*
CCC(=O)N1CCc2cc(Br)cc(S(=O)(=O)NCCOC)c21	i
COc1ccc(-n2c(N)c(C#N)c3nc4ccccc4nc32)cc1	i
Cc1cccc(S(=O)(=O)N2CCSC2c2ccc(Br)cc2)c1 (stereo not drawn)	i
CC1(C)C=Cc2c(ccc3c(=O)cc(-c4ccccc4)oc23)O1	i
Cc1cc(C)c(NC(=O)COc2ccc(C)c(C)c2)c(C)c1	i
Cc1nn(S(=O)(=O)c2ccc(F)cc2)c(C)c1Sc1ccc([N+](=O)[O-])cc1	i
Cc1cccc(C(=O)N2C(C)CCCC2C)c1 (stereo not drawn)	i
CCc1cccc(C)c1NC(=O)c1ccc(C)c(Cl)c1	i
COc1ccccc1NC(=O)CSc1nc(O)cc(=O)n1-c1ccccc1C	i
Cc1cc(C)c(NC(=O)CN2CCN(Cc3ccccc3F)S2(=O)=O)c(C)c1	i
SMILES	ST2 IL33 inh
CC1(C)OC(=O)C(=CNc2ccc(C(=O)O)cc2)C(=O)O1	i
CCn1cc(C(=O)NCCN2CCOCC2)c2c3ccccc3n(C)c2c1=O	i
Cc1ccc(N2CN=C3SCC(=O)N3C2)cc1Cl	i
Cc1cc(C(=O)NC2C3CC4CC(C3)CC2C4)ccc1[N+](=O)[O-] (stereo not drawn)	i
O=C(c1cc(=O)n(-c2ccccc2)[nH]1)N1CCCC(O)(CO)CC1 (stereo not drawn)	i
Cc1cc2nc(Cc3ccccc3Cl)c(=O)[nH]c2cc1C	i
CCOc1ccc(OCC)c(NC(C)=O)c1	i
CC1CN(c2ccc(Br)cc2)NC1=O (stereo not drawn)	i
COc1ccc(NC2=CC(=NS(=O)(=O)c3cc(C)ccc3C)c3ccccc3C2=O)cc1	95%*
O=c1[nH]c(=O)n(-c2ccccc2)c2ccccc12	i
COc1ccc(S(=O)(=O)Nc2ccc(-c3csc(C)n3)cc2)cc1	i
COc1ccc(C2=C/C(=C/c3ccc4c(c3)OCO4)C(=O)O2)c(OC)c1	i
CCOCCCNC(=O)c1cc(=O)[nH]c2ccc(S(=O)(=O)N3CCCCCC3)cc12	i
OCC1CCCN(Cc2ccc3c(c2)Cc2ccccc2-3)C1 (stereo not drawn)	98%*
O=C(N[C@H]1CCN2C(=O)[C@@H](Cc3c[nH]c4ccccc34)NC(=O)[C@H]12)c1ccccc1	79%*
NC1=NC(=O)CC(C(=O)Nc2cccc(C(F)(F)F)c2)S1 (stereo not drawn)	i
O=C(O)COc1ccc(C=C2C(=O)c3ccccc3C2=O)cc1Cl	i
CC(=O)Nc1ccc(-c2nccn2C(C)c2ccc(-n3cncn3)cc2)cc1 (stereo not drawn)	i
CCOc1cc(C(=O)Nc2cc(-c3nc4ncccc4o3)ccc2C)cc(OCC)c1OCC	37%*
O=C(NC(Nc1ccccc1F)C(Cl)(Cl)Cl)c1ccc(Br)cc1 (stereo not drawn)	i
O=C(Nc1ccccc1[N+](=O)[O-])C1C2CCCCC21 (stereo not drawn)	39%*
CC1CCc2cc(F)ccc2N1S(C)(=O)=O (stereo not drawn)	i
Cc1ccc2[nH]c(C(=O)O)c(-c3c(-c4ccccc4)ncn3CCCO)c2c1	i
CCN(CC)C(=O)Cn1cnc2sc(C(=O)Nc3ccc(C)c(F)c3)c(C)c2c1=O	i
NC1=NN(c2ccccc2)CC1	40%*
SMILES	ST2 IL33 inh
CCOc1cc(C(=O)Nc2nc3ccc([N+](=O)[O-])cc3s2)cc(OCC)c1OCC	i
COc1ccc(-c2nc(N3CCC(C)CC3)nc3nn4c(C)c(CCC(=O)O)c(C)nc4c23)cc1	i
CCOc1ccc(C2C(=O)c3ccccc3C2=O)cc1	i
Cc1ccc(C(NC(=O)CN2C(=O)c3ccccc3C2=O)c2ccccc2)cc1 (stereo not drawn)	i
Cc1ccc(S(=O)(=O)N2CCc3ccccc32)cc1C(N)=O	i
N#Cc1nc(COc2ccccc2Cl)oc1N1CCCC1	73%*
O=C(O)c1cc2c3c(c1)C1C=CCC1C(c1cccc([N+](=O)[O-])c1)N3CC1CC=CC21 (stereo not drawn)	40%*
COc1cc(C(=O)Nc2ccc3c(c2)OCO3)cc(OC)c1OC	i
CC(C)=CC(=O)CC(O)(c1ccccc1)C(F)(F)C(F)F (stereo not drawn)	i
Cc1ccc(C(=O)N2CCCN(C(=O)c3ccc(C)cc3)CC2)cc1	i
C/C(=C\c1ccccc1)CN1[C@@H]2CC[C@H]1CN(C)C(=O)C2	i
CCOC(=O)C1(CCOc2ccccc2)CCN(S(=O)(=O)c2ccc(C)s2)CC1	i
COc1cc2[nH]c(=O)n(CCCC(=O)N3CCOCC3)c(=O)c2cc1OC	i

Bioassay records from PubChem.
